Compound activity (PubChem)
Shown is part of a subset that was picked to be rich in hits.
Shiga inhibitor = inhibitors of Shiga toxin in Vero cells; inhibition, % at 38.7 µM; 290,000 tested, 9.2% active; AID 2315; Vero cells, Shiga toxin protein synthesis inhibition reporter; in the data active means inhibition mostly above about 28%, no sharp cut-off; inactive means mostly below about 43%; further: 0% is about no effect
CHX counter = counter-screen hit for Shiga toxin inhibitors, cycloheximide | cell reporter, cycloheximide protein synthesis inhibition counterscreen | max response, % | 300,000 tested, 12% active | AID 2314; in the data active means max response mostly above about 13%, no sharp cut-off; inactive means mostly below about 14%; further: read at 38.3 µM for the half of the compounds with a filed dose; 0% is about no effect
NS1 inh = blocks influenza NS1 protein function | Potency, µM (titrated, usually from 46.1 µM), without a hit: at the top dose activity, positive = more growth | 270,000 tested, 0.4% active; calls by dose curve; further: potency means the concentration at half of the fitted maximal effect; actives are rising curves; nearly all actives have a fitted effect of over 50% in size
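Read-out: OD600 growth recovery of NS1-expressing budding yeast. Cells grown overnight at 30C in -URA glucose medium, washed, resuspended and diluted 1:100 in 2% galactose assay medium, pH 6.0. Same strain lacking NS1 served as positive control.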
AmpC inh detg = blocks E. coli AmpC beta-lactamase in detergent assay; P00811; AmpC hydrolysis of nitrocefin, absorbance 480 nm, 0.01% Triton; Potency, µM (doses to about 114 µM), without a hit: top-dose activity change, negative = inhibition, hits mostly inhibitors; 370,000 tested, 0.041% active; AID 485294;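 further: potency means the concentration at half of the fitted maximal effect; 0% = no-compound wells and -100% = no-enzyme wells; nearly all actives have a fitted effect of over 25% in size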
Target sequence (P00811 whole entry, looked up): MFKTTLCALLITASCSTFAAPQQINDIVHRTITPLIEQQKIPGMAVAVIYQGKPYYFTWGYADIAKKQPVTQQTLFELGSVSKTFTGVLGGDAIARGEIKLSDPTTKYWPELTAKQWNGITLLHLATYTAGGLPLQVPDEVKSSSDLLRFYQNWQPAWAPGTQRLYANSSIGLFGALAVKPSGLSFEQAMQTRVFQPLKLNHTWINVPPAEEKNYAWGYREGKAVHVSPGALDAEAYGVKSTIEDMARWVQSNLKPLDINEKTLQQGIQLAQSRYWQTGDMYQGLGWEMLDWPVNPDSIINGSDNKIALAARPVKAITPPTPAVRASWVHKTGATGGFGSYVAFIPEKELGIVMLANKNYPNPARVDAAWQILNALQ
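20 mM phosphate pH 7.0 + 0.01% (detergent screen) or 0.0001% Triton X-100; 5.3 nM AmpC reagent; cpd preinc 15 min RT; nitrocefin (800 uM stock) to start; A480 q20 s × 4 min; Activity was normalised to no-enzyme and no-compound control wells.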
AmpC inh no detg = AmpC beta-lactamase inhibition without detergent | P00811 | AmpC nitrocefin hydrolysis, absorbance 480 nm, 0.0001% Triton | Potency, µM (series often up to 57.1 µM), inactives show at the highest dose activity change, negative = inhibition, usual class: inhibitors | 330,000 tested, 0.52% active;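 further: potency means the concentration at half of the fitted maximal effect; plate controls were no compound for no effect and no enzyme for full effect; nearly all actives have a fitted effect of over 20% in size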
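20 mM phosphate pH 7.0 + 0.01% (detergent screen) or 0.0001% Triton X-100; 5.3 nM AmpC reagent; cpd preinc 15 min RT; nitrocefin (800 uM stock) to start; A480 q20 s × 4 min; Activity was normalised to no-enzyme and no-compound control wells.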
* = called active by the depositor; ? = inconclusive; . = no result shown; + = active, no number. Unless noted, the call rests on the fitted dose curve; in most records, active means well fitted curve in the direction sought with a large enough effect; inconclusive means small, poorly fitted or top-dose-only effect, or another doubt; inactive means no such curve, though single readings can be large; an effect the other way counts as inactive or inconclusive.

SMILES | Shiga inhibitor | CHX counter | NS1 inh | AmpC inh detg | AmpC inh no detg
COc1cccc(-c2nnn(CCc3nn[nH]n3)n2)c1 | 8 | -3 | 17% | -2% | -4%
COCCCNc1oc(-c2ccccc2OC)nc1C#N | 53 | 4 | 2% | -5% | ?
CCS(=O)(=O)N1Cc2ccccc2CC1C(=O)N(C)Cc1ccc(OC)c(F)c1 (stereo not drawn) | 3 | 11 | -18% | -13% | 15%
CC(=O)c1ccc(Oc2ccc(C(C)=O)cc2)cc1 | 83 | 17* | -7% | -2% | -3%
Cc1cc(NC(=O)CSc2sc3c(O)cc(=O)[nH]c3c2C#N)ccc1Br | -8 | -4 | ? | 7% | 14µM*
CCOC(=O)C1(Cc2cccc(OC)c2)CCN(C2CCOCC2)CC1 | 82* | 33* | -2% | -3% | -44%
COc1cc(C(=O)O[C@H]2C/C(C)=C/CC[C@@]3(C)O[C@@H]3[C@H](O)[C@@H]2C(C)C)cc(OC)c1OC | 2 | -3 | -10% | -11% | 126%
CC(=O)Nc1ccc(Nc2nc(-c3sc(NC(C)=O)nc3C)cs2)cc1 | -3 | -2 | 9% | -5% | 1.8µM*
Cc1cccc(NC(=S)NNC(=S)NCc2ccccc2)c1 | 49 | 44* | -62% | -2% | -43%
COc1ccc(OCCSc2ncnc3nc[nH]c23)cc1 | 36 | 37* | -55% | ? | -5%
O=C(O)C(=O)Nc1nc(-c2ccc3c(c2)OCCO3)cs1 | 26* | 14* | 0% | -4% | 66%
Cc1ccc(C(=O)Nc2sc3c(c2C(=O)O)CCCC3)o1 | 68* | 52* | -53% | 5% | -31%
O=C(COc1ccc(Cl)cc1)c1ccc(O)cc1O | 69* | 25* | -96% | -1% | -41%
O=C(c1ccc(COCC(F)(F)F)cc1)N1CCN(c2ccccn2)CC1 | 46* | 35* | -2% | 2% | -11%
CCOc1ccc(C2=NNC(c3cccnc3)=Nc3ccc(OC)cc32)cc1 | 15 | 8 | 6% | -3% | 86%
Cc1noc(C)c1N=Nc1ccccc1C(=O)O | -11 | -4 | . | 1% | -20%
CSc1nnc([C@H](Cc2c[nH]c3ccccc23)NC(=O)OC(C)(C)C)o1 | 65* | 26* | -1% | 0% | 24%
O=C(O)/C=C/C(=O)Nc1cccnc1 | -10 | -1 | 1% | ? | -19%
CCc1ccc(C(=O)Nc2nc(C)cs2)s1 | 36* | 41* | -1% | -2% | -26%
Cc1ccc(-c2nn(-c3ccccc3)cc2C(N)=O)o1 | -4 | 12 | -1% | -8% | -28%
CN1C(=O)C(O)(c2nnc(-c3ccccc3)o2)c2ccccc21 (stereo not drawn) | 46 | 19* | -2% | -7% | -13%
Cc1ccccc1Cn1cc(NC(=O)c2cc(C3CC3)on2)cn1 | 73* | 44* | ? | 6% | -35%
CCC(=O)NC(=S)Nc1ccc(NC(=O)c2ccco2)cc1 | 59* | 29* | -1% | -2% | -11%
Cc1nc(-c2ccc(S(=O)(=O)Nc3ccc(Br)cc3F)cc2)co1 | -12 | -2 | 2% | ? | -33%
O=C(CN1C(=O)C2(SCC(=O)N2c2cccc(Cl)c2)c2ccccc21)NCc1ccccc1 (stereo not drawn) | . | . | . | 16% | .
SMILES | Shiga inhibitor | CHX counter | NS1 inh | AmpC inh detg | AmpC inh no detg
CC(CCc1ccccc1)NC(=O)CNC(=O)c1ccccc1Br (stereo not drawn) | -23 | -3 | -3% | 10% | -23%
Cc1nc(-c2ccccc2)nc2[nH]c(=O)n(-c3ccccc3)c(=O)c12 | 54* | 31* | -5% | ? | -25%
Cc1cccc(C(=O)Nc2nc3c(s2)CCCC3)c1 | . | . | . | 26% | .
Cc1ccc(C(C)C)c(OCc2ccc(C(=O)N/N=C/c3cccc(O)c3O)cc2)c1 | + | 29* | -32% | -10% | 8.9µM*
Cc1ccc(C)c(Nc2nc(-c3ccccc3)c3cc(Br)ccc3n2)c1 | . | . | . | 4% | .
O=C(O)/C=C\C(=O)Nc1ccccc1C#Cc1ccccc1 | + | 59* | -16% | 0% | -19%
COc1cc(NC(=O)Cn2c(=O)n(Cc3ccco3)c(=O)c3sc4ccccc4c32)cc(OC)c1 | . | . | . | 8% | .
O=C(Cc1nnc(NC(=O)Nc2ccccc2)s1)Nc1ccccc1 | -2 | -2 | -13% | -2% | -34%
O=C(Nc1ccc(S(=O)(=O)Nc2nccs2)cc1)c1nn(-c2ccccc2)ccc1=O | -5 | -3 | 6% | ? | -38%
CCOC(=O)C1(Cc2cccc(F)c2)CCN(C2CCOCC2)CC1 | -11 | 6 | -1% | 7% | -23%
COc1ccc(S(=O)(=O)N2CCOCC2)cc1NC(=O)CSc1n[nH]c(C(C)C)n1 | 4 | -1 | . | 4% | -12%
CCS(=O)(=O)N1Cc2ccccc2CC1C(=O)Nc1nc2c(C)cccc2s1 (stereo not drawn) | 60* | 27* | 2% | -10% | -18%
Cc1cc(=O)oc2cc(OCc3nnc(-c4ccccc4Br)o3)ccc12 | -14 | -3 | -14% | -5% | -6%
Cn1cccc1/C=N/NC(=O)Cc1cccs1 | 49* | 11 | -1% | -9% | -24%
O=C(Cc1ccc(S(=O)(=O)N2CCCC2)s1)Nc1nc2c(s1)CCCC2 | 46* | 28* | -9% | ? | 14µM*
COc1ccc(C(=O)OCC(=O)NC2CCCC2)c(OC)c1 | 31 | 17* | -2% | -3% | -2%
CC1CC(C)CN(C(=O)C(Cc2ccccc2)n2cccc2)C1 (stereo not drawn) | 30 | -2 | 2% | 6% | 6%
Cc1cc(C)c(-c2csc(NC(=O)/C=C/c3cccs3)n2)c(C)c1 | -10 | -5 | 10% | 2% | -34%
COc1cc(/C=N/NC(=O)c2cc(C)oc2C)cc(OC)c1OC | -1 | 6 | 1% | 2% | 1%
O=C(c1cccc(Cl)c1)n1nc(-c2ccco2)nc1NCc1cccs1 | . | . | . | 13% | .
CCOC(=O)c1c(NC(=O)CN2CCN(C(=O)c3ccco3)CC2)sc(C)c1C | -5 | -4 | 8% | 3% | 9%
Cc1ccc(Nc2ncnc3nc[nH]c23)cc1Cl | 63* | 50* | -60% | -15% | 6%
COc1ccc(/C=N/NC(=O)c2ccn[nH]2)cc1CSc1ccccn1 | 75* | 65* | 8% | 3% | -25%
Cc1ccc(Nc2nc(COC(=O)COc3ccc(C=O)cc3)cs2)cc1 | 69* | 25* | -23% | -4% | -6%
Cc1cc(NC(=O)COc2ccc3ccccc3c2)no1 | 27 | 31* | 0% | ? | -53%
SMILES | Shiga inhibitor | CHX counter | NS1 inh | AmpC inh detg | AmpC inh no detg
Cc1ccc2c(COC(=O)C3=COCCO3)cc(=O)oc2c1 | 89* | 64* | -4% | 6% | 0%
CNS(=O)(=O)c1ccc(NC(=S)Nc2ccc3c(c2)OCO3)cc1 | 55* | 29* | 3% | 3% | -38%
CCN(C(=O)COC(=O)c1cccnc1Nc1ccccc1F)C1CCS(=O)(=O)C1 (stereo not drawn) | 54* | 62* | -8% | -9% | 102%
Fc1ccc(CSc2nc3ccccc3[nH]2)cc1 | 132* | 49* | -62% | 0% | -27%
CN(c1ccc(OCC(=O)Nc2nc3ccccc3s2)cc1)S(=O)(=O)c1ccccc1 | -8 | -3 | 5% | 2% | -36%
COc1ccccc1-c1cc(C(F)(F)F)nc(S(=O)(=O)CCCC(=O)NCc2ccc(F)cc2)n1 | -26 | 20* | . | -1% | 26%
COc1ccc(CNS(=O)(=O)c2c(C(=O)N3CCCCCC3)c(C)n(C)c2C)cc1 | -3 | -3 | -10% | -4% | 24%
O=C(Nc1ccccc1Cl)OC1CCCCC1 | 100* | 22 | -2% | -7% | -41%
